Screening data as filed in PubChem BioAssay.
A selection: hits, their analogues and other compounds. The true share with any hit is near 13%.
Pf growth 48h = P. falciparum growth inhibition at 48 hours (one generation) | actives 5.9% (n = 310,000) | Potency, µM (titrated, usually from 28.7 µM), actives largely listed as inhibitors | P. falciparum luciferase growth in erythrocytes, 48 h
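Here the parasites carry a stable luciferase gene and grow inside erythrocytes in Albumax-based RPMI medium with compound for one erythrocytic cycle. Activity is scored as loss of luminescent signal.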
Pf growth 96h = inhibits malaria parasite growth, 96 h; P. falciparum luciferase reporter growth, 96 h; Potency, µM (series often up to 28.7 µM), most hits filed as inhibitors; actives 6.9% (n = 320,000)
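Readout is luminescence from an integrated firefly luciferase in P. falciparum. Red cells, 2% hematocrit and 0.05% parasitemia final, were cultured with compound through two parasite generations (96 hours) at 37 C, 5% CO2.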
HCMV antiviral = inhibitors of human cytomegalovirus; AID 1259415; activity change, negative = inhibition, % at 57.5 µM; actives 4.5% (n = 410,000); HFF cells, HCMV-luciferase reporter, 72 h; hits give low values; in the data active means activity change below about -60%; inconclusive means no clear call, values can overlap the other calls; inactive means above about -39%
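Two compound doses tested in HFFs infected with HCMV-luciferase, MOI 1 PFU/cell, 72 h at 37C. Lysate luminescence read with OneGlo; data normalized against buffer-only and 10uM Salinomycin inhibitor controls.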
HCV inhibitor = HCV inhibition; actives 3.4% (n = 340,000); Potency, µM (highest dose often 41.8 µM), actives largely listed as inhibitors; Huh7.5.1 HCVcc-Cre infection, luciferase reporter, 44 h; AID 651820
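Compounds are dispensed onto cells plated 4 h earlier at 1,000 per well, with HCVcc-Cre virus (about 0.5 moi) added next. Following 44 h of culture, luminescent signal is measured for 15 sec after 15 min with substrate at room temperature.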
Each line names hits and unclear results; the compound was inactive in the other large screens; ! = a repeat was not active. Unless noted, the call rests on the fitted dose curve; in most records, active means well fitted inhibition curve with a large enough effect; inconclusive means small, poorly fitted or top-dose-only effect, or another doubt; inactive means no such curve, though single readings can be large or run the other way.

COc1ccc2c(c1)sc1nc(-c3ccccc3)cn12	HCMV antiviral -97.9, HCV inhibitor inconclusive
Cc1n[nH]c(C)c1S(=O)(=O)N1CCN(S(=O)(=O)c2ccccc2C#N)CC1	Pf growth 96h inconclusive
COc1ccccc1NC(=O)CSc1nnc2c3ccccc3n(C(C)C)c2n1	HCMV antiviral -61 (no result: Pf growth 48h, Pf growth 96h, HCV inhibitor)
c1nc(N2CCC3(CC2)OCCO3)c2c3c(sc2n1)CCCC3	Pf growth 48h inconclusive, Pf growth 96h inconclusive, HCMV antiviral inconclusive
CC(C)CC(=O)Nc1ccccc1N1CCCC1	HCMV antiviral -78.5
C=CCNC(=O)C1CCN(c2c([N+](=O)[O-])cc(C(F)(F)F)cc2[N+](=O)[O-])CC1	Pf growth 48h 5.22µM, Pf growth 96h 9.28µM
O=C(N/N=C/c1ccncc1)c1cc2ccccc2o1	none
COc1ccc(Cl)cc1NC(=O)CN(C)C1CCCCC1	Pf growth 48h inconclusive, Pf growth 96h inconclusive, HCV inhibitor inconclusive
CCOc1ccccc1C(=O)NC1(C(F)(F)F)C(=O)Nc2c1c(=O)[nH]c(=O)n2-c1ccccc1 (configuration not stated)	none (no result: Pf growth 48h, Pf growth 96h, HCV inhibitor)
CCCCCOc1ccc(/C=C/C(=O)Nc2sc3c(c2C(=O)OCC)CCC3)cc1OC	none (no result: Pf growth 48h, Pf growth 96h, HCV inhibitor)
Cc1cccc(Cn2c(SCC(=O)Nc3ccccc3)nc3c2c(=O)[nH]c(=O)n3C)c1	Pf growth 48h inconclusive, Pf growth 96h inconclusive, HCV inhibitor 25.1µM
COC(=O)c1scc(-c2ccc(C)cc2)c1S(=O)(=O)Nc1ccc(F)cc1F	none (no result: Pf growth 48h, Pf growth 96h, HCV inhibitor)
Cc1ccc(C)c(S(=O)(=O)N2CCN(c3nc(-c4cccnc4)nc4ccccc34)CC2)c1	Pf growth 48h 3.3µM, Pf growth 96h inconclusive, HCV inhibitor 11µM
CCC(c1nnnn1Cc1ccco1)N(Cc1ccccc1OC)Cc1cc2cc(C)ccc2[nH]c1=O (configuration not stated)	Pf growth 48h 1.5µM, Pf growth 96h inconclusive
CCOC(=O)C1CCN(C(=O)C2CCC(=O)N(CC3CCCCC3)C2)CC1 (configuration not stated)	Pf growth 96h inconclusive
CC(=O)C1=C(c2ccccc2)NC(=S)NC1c1ccc(O)c(O)c1 (configuration not stated)	Pf growth 96h 13µM
O=C(NC1CCCCC1)C1CCCN1S(=O)(=O)c1ccc(F)cc1 (configuration not stated)	none
O=C(CCN1C(=O)C2C3C=CC(C3)C2C1=O)N1CCN(c2ccccn2)CC1 (configuration not stated)	none
COCCn1c(SCc2csc(-c3ccccc3)n2)nc2ccccc21	Pf growth 96h 12µM, HCMV antiviral inconclusive, HCV inhibitor inconclusive
CC(C)C(=O)NNC(=O)c1ccccn1	Pf growth 48h inconclusive, Pf growth 96h 13µM
CCc1cccc(OCC(=O)Nc2ccccc2N2CCCC2)c1	Pf growth 48h inconclusive, Pf growth 96h inconclusive
O=C(Nc1ccc(N2CCOCC2)c(Cl)c1)c1ccc([N+](=O)[O-])o1	Pf growth 48h 10µM, HCMV antiviral -102, HCV inhibitor 11µM
COc1ccccc1Nc1ccc(C(=O)O)cc1[N+](=O)[O-]	Pf growth 96h inconclusive
O=C(N/N=C/c1cc(Cl)c(O)c(Cl)c1)c1cc2c(ccc3ccccc32)o1	Pf growth 48h 12µM, Pf growth 96h inconclusive, HCMV antiviral inconclusive
COC(=O)c1ccc(OCC2c3cc(OC)c(OC)cc3CCN2C(=O)C2CC2)cc1 (configuration not stated)	Pf growth 48h 11.7µM, Pf growth 96h inconclusive
COc1ccccc1CN1CCCC(N2CCN(c3ccccc3OC)CC2)C1 (configuration not stated)	Pf growth 96h 4.7µM
Cn1c(C(O)c2ccc3c(c2)OCO3)nc2ccccc21 (configuration not stated)	HCMV antiviral inconclusive
CCc1ccc(S(=O)(=O)c2nnn3c2nc(N(C)Cc2ccccc2)c2cc(Cl)ccc23)cc1	none (no result: Pf growth 48h, Pf growth 96h, HCV inhibitor)
CC(C)C[C@H]1CN([C@@H](CC(C)C)CN2CCC[C@@H]2CN2C(=O)C(=O)NC[C@@H]2Cc2ccccc2)C(=O)C(=O)N1CC1CCCCC1	HCMV antiviral -65.9 (no result: Pf growth 48h, Pf growth 96h)
CCOc1ccc(Cn2nnc(-c3ccc(S(C)(=O)=O)cc3)n2)cc1OCC	Pf growth 48h inconclusive, Pf growth 96h 0.928µM
CCCCN(CC)CCCNC(=O)CCN1N=C(c2ccc(OC)cc2)CCC1=O	none (no result: Pf growth 48h, Pf growth 96h, HCV inhibitor)
COC(=O)c1ccc(C2c3c(oc4ccccc4c3=O)C(=O)N2c2nc(C)c(C(=O)OC)s2)cc1 (configuration not stated)	none (no result: Pf growth 48h, Pf growth 96h, HCV inhibitor)
COc1ccc(N2CCN(C(=O)c3ccc(CS(=O)(=O)c4ccc(Br)cc4)o3)CC2)cc1	Pf growth 48h inconclusive, Pf growth 96h inconclusive, HCMV antiviral -83.8!
